Screening results from PubChem.
This is a sample that favours compounds with a hit; in the whole collection about 7.2% have one here.
Marburg entry inh: blocks Marburg virus binding to or entry into cells; Marburg virus pseudotyped entry inhibition, cell reporter; Potency, µM (series often up to 37.8 µM), for the others: at the highest dose activity change, negative = inhibition, usual class: inhibitors; 1.8% of 300,000 active; calls by dose curve; tested in HEK293 cells
RE007 growth inh: less growth of the S. pombe RE007 Vpr strain; S. pombe RE007 Vpr strain, BacTiter-Glo ATP luminescence, 24 h; Potency, µM (titrated, usually from 92.2 µM), without a hit: at the highest dose activity change, negative = less growth, most hits filed as inhibitors; 0.21% of 360,000 active; AID 651644; active means well fitted falling curve with a large enough effect; inconclusive means small, poorly fitted or top-dose-only effect; inactive means no such curve, though single readings can be large or run the other way; further: nearly all actives have a fitted effect of over 50% in size
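Fission yeast strain RE007, carrying one chromosomally integrated HIV-1 vpr copy, was seeded at OD 0.01 in PMG+AL medium with 23 nL pinned compound. After 24 h at 30 °C and 99% humidity, viability was read by BacTiter-Glo luminescence.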
LASV entry inh: inhibitors of Lassa virus binding or cell entry; Lassa virus pseudotype entry inhibition, cell reporter; 1.2% of 300,000 active; Potency, µM (series often up to 37.9 µM), without a hit: at the highest dose activity change, negative = inhibition, hits mostly inhibitors; calls by dose curve; tested in HEK293 cells; further: nearly all actives have a fitted effect of over 50% in size
Sm TGR inh: S. mansoni TGR enzyme inhibition; purified TGR, DTNB reduction, TNB absorbance 405 nm; AID 485364; Q962Y6; 3% of 360,000 active; Potency, µM (highest dose often 114 µM), without a hit: top-dose activity change, negative = inhibition, usual class: inhibitors; further: nearly all actives have a fitted effect of over 60% in size
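TGR 20 nM + NADPH 100 uM (dispensed conc.), cpd preinc 15 min RT; start with NADPH (500 uM addition) then DTNB (15 mM addition). Kinetic TNB absorbance, 405 nm filter. Four-parameter Hill fit across titration.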
HCV inhibitor: inhibitors of hepatitis C virus infection | Huh7.5.1 HCVcc-Cre infection, luciferase reporter, 44 h | Potency, µM (doses to about 41.8 µM), without a hit: at the highest dose activity change, negative = inhibition, most hits filed as inhibitors | 3.4% of 340,000 active | AID 651820
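After 44 h co-culture of compound, cells and HCVcc-Cre (~0.5 moi), substrate is added for 15 min at room temperature and luciferase measured over 15 sec. Cells were seeded at 1,000/well and pre-cultured 4 h.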
FMDV antiviral: foot and mouth disease virus antiviral activity | FMDV antiviral cell-based qHTS | Potency, µM (highest dose often 57.9 µM), for the others: top-dose activity change, negative = inhibition, hits mostly inhibitors | 1.2% of 410,000 active; calls by dose curve; tested in HEK293T cells; further: read-out not given here; nearly all actives have a fitted effect of over 45% in size
* marks the source's active call; other numbers are inactive results; ? = inconclusive; . = no result given; [ ] = remark or other dose. Unless noted, the call rests on the fitted dose curve; in most records, active means well fitted curve in the direction sought with a large enough effect; inconclusive means small, poorly fitted or top-dose-only effect, or another doubt; inactive means no such curve, though single readings can be large; an effect the other way counts as inactive or inconclusive. On the % scale 0 is the no-effect control and ±100 the full control effect; potency means the concentration at half of the fitted maximal effect.

SMILES	Marburg entry inh	RE007 growth inh	LASV entry inh	Sm TGR inh	HCV inhibitor	FMDV antiviral
COC(=O)[C@]1(CC(C)C)N[C@H](c2ccc(SC3CCCCC3)c(OC)c2)[C@@H]2C(=O)N(C)C(=O)[C@@H]21	.	3%	.	-4%	?	0%
CCCCCCn1c(SCC(=O)OC)nc2c1c(=O)[nH]c(=O)n2C	.	-5%	.	-1%	5µM*	0%
CC(C)=CCCC1=CC[C@H](C(=O)O)[C@H](C(=O)O)C1	.	.	.	.	.	-20%
Cc1ccc(OCC(=O)Nc2cc3nn(-c4ccccc4)nc3cc2C)cc1	.	.	0%[46.1 µM]	1%	.	-4%
CCC(=O)Nc1ccc(N2CCN(C(=O)c3cccs3)CC2)cc1	.	5%	.	.	14%	-4%
Cc1c(NC(=O)c2ccc3c(c2)OCO3)cccc1-c1nc2ccccc2o1	21µM*	7%	21µM*	1%	?	-10%
COc1ccc2c(c1)CC/C(=C\C=C\c1ccccc1OC)C2=O	-26%	-9%	?	28µM*	?	22%
CC(C)(C)c1ccc(C(=O)Nc2cccnc2)cc1	.	-16%	.	-2%	3%	7%
Cc1nnc(SCC(=O)N2N=C(c3ccc(Cl)cc3)CC2c2ccco2)[nH]c1=O (configuration not stated)	2%[46.1 µM]	?	12%	13µM*	-6%	0%
CC(=O)OC1CC2C(C)(C)C(=O)C=C[C@]2(C)C2CC[C@]3(C)C(=CC(=O)OC3c3ccoc3)[C@]12C (some centres not stated)	.	.	.	.	.	25µM*
CN1CCN(c2ncc3c(n2)CCN(Cc2ccc(Br)s2)C3)CC1	.	.	26%[46.1 µM]	-3%	.	-19%
COc1cc(/C=N\NC(=O)CNC(=O)C(c2ccccc2)c2ccccc2)ccc1O	10%[46.1 µM]	-19%	-2%	-5%	?	-21%
COc1ccc(-c2noc(CCC(=O)NCCN3CCN(c4ccccc4F)CC3)n2)cc1	?	8%	?	-3%	6.3µM*	?
CN(c1ccccc1)S(=O)(=O)c1ccc(C(=O)NCc2ccccc2CN2CCCC2)cc1	?	-11%	12%	-15%	10µM*	?
COc1cc(/C=N/NC(=O)c2cc(-c3cccs3)nc3ccccc23)ccc1O	.	-7%	.	-4%	-11%	-21%
COc1cc(SC)ccc1C(=O)N1CCC(Cc2ccccc2)CC1	?	.	8.2µM*	.	.	-25%
Cc1coc2c(O)cc3c(c12)O[C@@]1(N2CCCCC2)C(=O)NCCC[C@@H]31	-27%	.	.	.	.	.
O=c1c(F)cn([C@H]2CCCO2)c(=O)n1Cc1ccccc1Cl	2%	.	.	.	.	.
O=C(Nc1ccc(Oc2ccc3nc(NC(=O)c4ccccc4)[nH]c3c2)cc1)Nc1cc(C(F)(F)F)ccc1F	.	.	6.3µM*	.	.	.
Nc1ncnc2c1ncn2[C@@H]1O[C@H](CNCc2ccc(OCc3ccccc3)cc2)[C@@H](O)[C@H]1O	.	-8%	.	.	4µM*	16%
COc1cc(NC(=O)Cn2nc(C(F)(F)F)c(Br)c2C)cc([N+](=O)[O-])c1	?	20%	0%	9%	-23%	40µM*
Cc1ncc2c(c1CNC(=O)c1ccc3c(c1)OCO3)CCN(C(=O)c1coc3c1C(=O)CCC3)C2	.	.	.	.	.	8%
COc1cccc(C(=O)Nc2cccc(OCc3cc(=O)n4c5c(sc4n3)CCCC5)c2)c1	4%[46.1 µM]	.	?	-1%	.	23%
COc1ccc(C(Nc2ccccn2)c2oc(CO)cc(=O)c2O)cc1 (configuration not stated)	-5%	7%	3%	2.8µM*	1%	-3%
COCC1CCCN(C(=O)c2cc(COc3ccc(C(C)=O)cc3)on2)C1 (configuration not stated)	4%	-11%	-25%	.	15%	7%
C=CCn1c(O)c(C(CC)=Nc2cccc(C(=O)O)c2)c(=O)[nH]c1=O	0%[46.1 µM]	18%	24%[46.1 µM]	-26%	26%	8%
COc1ccc(-n2c(CCC(=O)O)ccc2-c2ccccc2)c(OC)c1	?	.	?	8.9µM*	.	7%
CCCN(CCC)S(=O)(=O)c1ccc(C(=O)NCc2ccco2)cc1	2%	-3%	0.79µM*	-9%	15%	-6%
